Drawing on PubChem BioAssay (NCI), this text covers growth inhibition for 9 molecules.

A short description of experiment [1]: NCI Yeast Anticancer Drug Screen. Data for the rad50 strain (AID 155).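 Also: 0% = growth of vehicle-only cultures of the same strain.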 Conditions: S. cerevisiae rad50 strain growth inhibition, hits give high values. Put shortly: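 Relative growth inhibition (compound vs vehicle) was measured in yeast with a defined repair-gene alteration.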
Experiment [2] in a line: NCI Yeast Anticancer Drug Screen. Data for the mec2-1 strain (AID 157). The following applies: S. cerevisiae mec2-1 strain, hits give high values. Put shortly:
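mec2-1 yeast strain, carrying an alteration in DNA damage repair or cell cycle control, was exposed to compounds; growth inhibition was measured relative to vehicle-treated controls.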

The nature of experiment [3]: NCI Yeast Anticancer Drug Screen. Data for the sgs1 mgt1 strain (AID 161).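 Also: 0% = growth of cultures given vehicle only.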 The following applies: S. cerevisiae sgs1 mgt1 strain, hits give high values. Put shortly: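 Growth of a repair-deficient yeast mutant was monitored after compound treatment and expressed as inhibition relative to vehicle-treated cultures.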
Experiment [4] can be described thus: NCI Yeast Anticancer Drug Screen. Data for the cln2 rad14 strain (AID 165).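 Also: 0% = growth equal to vehicle treated cultures.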 Conditions: S. cerevisiae cln2 rad14 strain, hits give high values. Put shortly: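 Yeast carrying cln2 and rad14 alterations (cell cycle control and DNA damage repair) were exposed to compounds. Growth inhibition was measured against vehicle-treated controls.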
The nature of experiment [5]: NCI Yeast Anticancer Drug Screen. Data for the bub3 strain (AID 167). Conditions: S. cerevisiae bub3 mutant strain, hits give high values. Put shortly: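 Screening used yeast with an engineered genetic alteration affecting cell cycle control. Compound-exposed cultures were compared with vehicle cultures, and reduced growth was taken as inhibition.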
A short description of experiment [6]: NCI Yeast Anticancer Drug Screen. Data for the mlh1 rad18 strain (AID 175). Conditions: S. cerevisiae mlh1 rad18 strain growth inhibition, hits give high values. Put shortly: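 Growth inhibition of the yeast strain was measured after compound exposure and expressed relative to vehicle-treated controls. The strain carries defined defects in DNA damage repair.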

[7] abbreviates: at 5.0 µM (retest, dose inferred, filed as 0.5).
The mark [8] stands for this setting: at 50.0 µM (retest, dose inferred, filed as 5.0).

Several values for one entry are separate records, joined by “and”; a condition that tells them apart may be missing. Equal entries are not always repeated. This is part of a sample that, as a whole, favours compounds with a hit. Of some 79,000 tested, about 15% had one in any assay. Values without a mark were called inactive. Activity calls are given as the source filed them. Rule as the data show it: active = growth inhibition above about 70%; inactive = the rest.

As for `CCOC(=O)C(NC(=O)C(Cc1ccc(N(CCCl)CCCl)cc1)NC(C)=O)C(C)C` (configuration not stated), the growth inhibition in experiment [1] (setting [7]) is -4%; in experiment [1] (setting [8]) it was -9%; in experiment [1] (at 50.0 µM), 17.5% and 11.7%; in experiment [2] (setting [7]) it was -1%; in experiment [2] (setting [8]), -1%; in experiment [2] (at 50.0 µM), 11.3% and -1.25%. The growth inhibition in experiment [3] (setting [7]) was -5%; in experiment [3] (setting [8]), 7%; in experiment [3] (at 50.0 µM), 37.2% and -1.2%; in experiment [4] (setting [7]), -1%; in experiment [4] (setting [8]), -2%; in experiment [4] (at 50.0 µM) it was 67.7% and -2.95%. Also, the growth inhibition in experiment [5] (setting [7]) was -2%; in experiment [5] (setting [8]), -2%; in experiment [5] (at 50.0 µM) it was 19.1% and -22.9%; in experiment [6] (setting [7]), -4%; in experiment [6] (setting [8]), -1%; in experiment [6] (at 50.0 µM), 18.9% and -0.25%.

Turning to `CCCCCCCCCCCC[As](=O)(O)O`, the growth inhibition in experiment [1] (setting [7]) is 0%; in experiment [1] (setting [8]), 31%; in experiment [1] (at 50.0 µM) it was 99.4% (active); in experiment [2] (setting [7]), -1%; in experiment [2] (setting [8]) it was 26%; in experiment [2] (at 50.0 µM), 99.3% (active). The growth inhibition in experiment [3] (setting [7]) is 7%; in experiment [3] (setting [8]) it was 48%; in experiment [3] (at 50.0 µM), 98.2% (active); in experiment [4] (setting [7]), -3%; in experiment [4] (setting [8]), 46%; in experiment [4] (at 50.0 µM) it was 98.5% (active). In addition, the growth inhibition was 3% in experiment [5] (setting [7]); 53% in experiment [5] (setting [8]); 99.2% (active) in experiment [5] (at 50.0 µM); 6% in experiment [6] (setting [7]); 51% in experiment [6] (setting [8]); 98.9% (active) in experiment [6] (at 50.0 µM).

Regarding `CC1C(=O)OCC1(C)O` (configuration not stated), the growth inhibition was 1% in experiment [1] (setting [7]); -2% in experiment [1] (setting [8]); -15.2% in experiment [1] (at 50.0 µM); 1% in experiment [2] (setting [7]); 0% in experiment [2] (setting [8]); -11.7% in experiment [2] (at 50.0 µM). The growth inhibition in experiment [3] (setting [7]) was -4%; in experiment [3] (setting [8]), 0%; in experiment [3] (at 50.0 µM), -5.55%; in experiment [4] (setting [7]) it was 1%; in experiment [4] (setting [8]), 0%; in experiment [4] (at 50.0 µM), 0.75%. Also, the growth inhibition in experiment [5] (setting [7]) was 2%; in experiment [5] (setting [8]), 2%; in experiment [5] (at 50.0 µM) it was 46%; in experiment [6] (setting [7]) it was 4%; in experiment [6] (setting [8]) it was 3%; in experiment [6] (at 50.0 µM), -21.6%.

`COC1=C(C)C(=O)C2=C(C1=O)C(CO)N1C(C#N)C3CC4C(C1C2N1CCOC41)N3C` (configuration not stated): the growth inhibition in experiment [1] (setting [7]) was 39%; in experiment [1] (setting [8]), 51%; in experiment [1] (at 50.0 µM), 75.8% (active) and 75.5% (active); in experiment [2] (setting [7]), 9%; in experiment [2] (setting [8]), 52%; in experiment [2] (at 50.0 µM), 85.8% (active) and 89.7% (active). For the same molecule, the growth inhibition in experiment [3] (setting [7]) is 20%; in experiment [3] (setting [8]) it was 47%; in experiment [3] (at 50.0 µM), 77.3% (active) and 77.7% (active); in experiment [4] (setting [7]) it was 44%; in experiment [4] (setting [8]) it was 80% (active); in experiment [4] (at 50.0 µM), 85.1% (active) and 85% (active). Besides, the growth inhibition in experiment [5] (setting [7]) is 19%; in experiment [5] (setting [8]) it was 76% (active); in experiment [5] (at 50.0 µM), 83.2% (active) and 87.9% (active); in experiment [6] (setting [7]), 19%; in experiment [6] (setting [8]), 49%; in experiment [6] (at 50.0 µM), 78.7% (active) and 81% (active).

Consider `COc1cc[c]([Sb]([Br])([CH]=C(C)C)([CH]=C(C)C)[CH]=C(C)C)cc1`, for which the growth inhibition in experiment [1] (setting [7]) is -1%; in experiment [1] (setting [8]) it was 67%; in experiment [1] (at 50.0 µM), 80.8% (active); in experiment [2] (setting [7]), -5%; in experiment [2] (setting [8]), 85% (active); in experiment [2] (at 50.0 µM), 76.5% (active). Besides, the growth inhibition in experiment [3] (setting [7]) is -1%; in experiment [3] (setting [8]), 62%; in experiment [3] (at 50.0 µM) it was 35%; in experiment [4] (setting [7]), -12%; in experiment [4] (setting [8]) it was 54%; in experiment [4] (at 50.0 µM), 49.2%. For the same molecule, the growth inhibition in experiment [5] (setting [7]) is -9%; in experiment [5] (setting [8]) it was 72% (active); in experiment [5] (at 50.0 µM), 80.3% (active); in experiment [6] (setting [7]) it was -6%; in experiment [6] (setting [8]) it was 73% (active); in experiment [6] (at 50.0 µM), 72.8% (active).

Take `N#C[S-].[Nd+3].c1ccc(-c2ccccn2)nc1.c1ccc(-c2ccccn2)nc1.c1ccc(-c2ccccn2)nc1`: the growth inhibition in experiment [1] (setting [7]) was 62%; in experiment [1] (setting [8]), 99% (active); in experiment [1] (at 50.0 µM) it was 91.2% (active); in experiment [2] (setting [7]), 40%; in experiment [2] (setting [8]), 99% (active); in experiment [2] (at 50.0 µM), 94.1% (active). The growth inhibition was 44% in experiment [3] (setting [7]); 99% (active) in experiment [3] (setting [8]); 93.5% (active) in experiment [3] (at 50.0 µM); 33% in experiment [4] (setting [7]); 96% (active) in experiment [4] (setting [8]); 92.5% (active) in experiment [4] (at 50.0 µM). For the same molecule, the growth inhibition in experiment [5] (setting [7]) is 62%; in experiment [5] (setting [8]), 100% (active); in experiment [5] (at 50.0 µM) it was 93% (active); in experiment [6] (setting [7]), 51%; in experiment [6] (setting [8]), 99% (active); in experiment [6] (at 50.0 µM), 92% (active).

Turning to `O=C1N[C@@H]2C(=C[C@H](O)[C@@H](O)[C@H]2O)c2cc3c(c(O)c21)OCO3`, the growth inhibition in experiment [1] (setting [7]) was 41%; in experiment [1] (setting [8]), 82% (active); in experiment [1] (at 50.0 µM), 3.8%; in experiment [2] (setting [7]), 41%; in experiment [2] (setting [8]), 82% (active); in experiment [2] (at 50.0 µM), -19%. Besides, the growth inhibition in experiment [3] (setting [7]) is 53%; in experiment [3] (setting [8]) it was 84% (active); in experiment [3] (at 50.0 µM) it was 18.1%; in experiment [4] (setting [7]), 60%; in experiment [4] (setting [8]) it was 83% (active); in experiment [4] (at 50.0 µM), 0.2%. In addition, the growth inhibition is 53% in experiment [5] (setting [7]); 78% (active) in experiment [5] (setting [8]); -3.1% in experiment [5] (at 50.0 µM); 41% in experiment [6] (setting [7]); 84% (active) in experiment [6] (setting [8]); 6.3% in experiment [6] (at 50.0 µM).

`ClCCN(CCCl)CCN1c2ccccc2Sc2ccc3ccccc3c21`: the growth inhibition was 3% in experiment [1] (setting [7]); 31% in experiment [1] (setting [8]); 80% (active) in experiment [1] (at 50.0 µM); 2% in experiment [2] (setting [7]); 53% in experiment [2] (setting [8]); 40% in experiment [2] (at 50.0 µM). For the same molecule, the growth inhibition was 7% in experiment [3] (setting [7]); 81% (active) in experiment [3] (setting [8]); 95.8% (active) in experiment [3] (at 50.0 µM); -7% in experiment [4] (setting [7]); 18% in experiment [4] (setting [8]); 70.9% (active) in experiment [4] (at 50.0 µM). In addition, the growth inhibition in experiment [5] (setting [7]) is -5%; in experiment [5] (setting [8]), 42%; in experiment [5] (at 50.0 µM) it was 40.6%; in experiment [6] (setting [7]) it was 12%; in experiment [6] (setting [8]) it was 78% (active); in experiment [6] (at 50.0 µM) it was 83.5% (active).

In the case of `[Cl][Hg][Cl]`, the growth inhibition in experiment [1] (setting [7]) was 99% (active); in experiment [1] (setting [8]), 99% (active); in experiment [1] (at 50.0 µM) it was 91.3% (active); in experiment [2] (setting [7]), 100% (active); in experiment [2] (setting [8]) it was 100% (active); in experiment [2] (at 50.0 µM) it was 93.3% (active). Further, the growth inhibition in experiment [3] (setting [7]) was 100% (active); in experiment [3] (setting [8]), 100% (active); in experiment [3] (at 50.0 µM), 94% (active); in experiment [4] (setting [7]), 99% (active); in experiment [4] (setting [8]), 99% (active); in experiment [4] (at 50.0 µM) it was 92.3% (active). Further, the growth inhibition in experiment [5] (setting [7]) is 100% (active); in experiment [5] (setting [8]), 92% (active); in experiment [5] (at 50.0 µM), 93.1% (active); in experiment [6] (setting [7]), 100% (active); in experiment [6] (setting [8]) it was 99% (active); in experiment [6] (at 50.0 µM), 92.4% (active).
